# Where “and” joins values, the source holds several entries; their conditions need not be identical. Equal entries are not always repeated. A number with no mark means an inactive call. Inconclusive results are not listed. A call without a number means that no potency is given here. Calls of active or inactive are those of the source. Unless noted, the call rests on the fitted dose curve; in most records, active means well fitted curve in the direction sought with a large enough effect in the repeat runs; inconclusive means weak or mixed curves; inactive means no such curve, though single readings can be large; an effect the other way counts as inactive or inconclusive.
# Assays:
# [1] = qHTS assay to test for compound auto fluorescence at 535 nm (green) in HEK293 cells (AID 720680)
# [2] = qHTS assay to test for compound auto fluorescence at 460 nm (blue) in HEK293 cell free culture (AID 720681)
# How it was run: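 Blue fluorescence (Ex 405/Em 460 nm, triamterene-equivalent) was read immediately after pin transfer of compound or DMSO into medium (DMEM, 10% FBS) without cells.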
# [3] = qHTS assay to test for compound auto fluorescence at 535 nm (green) in HEK293 cell free culture (AID 720682)
# How it was run: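 Green-channel intensity (Ex/Em 485/535 nm) was recorded from compound-treated wells containing only DMEM with 10% FBS. Fluorescein provided the equivalency standard.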
# [4] = qHTS assay to test for compound auto fluorescence at 590 nm (red) in HEK293 cell free culture (AID 720683)
# How it was run: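 Red-channel autofluorescence of compounds in culture medium (DMEM, 10% FBS), no cells, measured at 540/590 nm. Rose Bengal sodium is the reference fluorophore for equivalence.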
# [5] = qHTS assay to test for compound auto fluorescence at 590 nm (red) in HepG2 cell free culture (AID 720684)
# How it was run: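 Plate contents were MEM with 10% FBS plus test compound or DMSO, no cells. Fluorescence was recorded with 540 nm excitation and 590 nm emission.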
# [6] = qHTS assay to test for compound auto fluorescence at 460 nm (blue) in HepG2 cell free culture (AID 720685)
# How it was run: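 Compound (23 nL) or DMSO pinned into cell-free MEM with 10% FBS; blue fluorescence read at 405/460 nm excitation/emission, expressed as auto-fluorescence equivalency to triamterene.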
# [7] = qHTS assay to test for compound auto fluorescence at 535 nm (green) in HepG2 cell free culture (AID 720686)
# [8] = qHTS assay to test for compound auto fluorescence at 460 nm (blue) in HepG2 cells (AID 720687)
# How it was run: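 Blue-channel autofluorescence (Ex/Em 405/460 nm, triamterene-equivalent) was measured after 1 hr compound exposure at 37 C, 5% CO2. Cells were HepG2, plated overnight at 37 C in MEM plus 10% FBS.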
# [9] = molecular target: Glucocorticoid receptor (Homo sapiens) (UniProt P04150); assay: qHTS assay to identify small molecule agonists of the glucocorticoid receptor (GR) signaling pathway (AID 720691; active means well fitted activation curve with a large enough effect in the signal ratio in the repeat runs, not every such curve was filed as active; the % refers to the signal ratio); settings: GR-bla HeLa, beta-lactamase reporter ratio, 18 h; activation: at 62.4 µM (top of the series)
# How it was run: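 Agonist mode in a HeLa line carrying a GRE-controlled beta-lactamase reporter. Compounds act for 18 h at 37 C before a 2 h room-temperature FRET substrate step and fluorescence reading.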
# [10] = qHTS assay to identify small molecule antagonists of the androgen receptor (AR) signaling pathway - cell viability counter screen (AID 743033; further: nearly all actives have a fitted effect of over 45% in size; further: potency means the concentration at half of the fitted maximal effect)
# [11] = qHTS assay to identify small molecule antagonists of the androgen receptor (AR) signaling pathway using the MDA cell line - cell viability counter screen (AID 743041; further: nearly all actives have a fitted effect of over 45% in size; further: potency means the concentration at half of the fitted maximal effect)
# How it was run: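 R1881-driven MDA-kb2 AR-luc cells, 3,000/well, were dosed with library compounds for 16 h; cell health came from CellTiter-Fluor fluorescence in the reporter wells.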
# [12] = qHTS assay to identify small molecule antagonists of the thyroid receptor (TR) signaling pathway - cell viability counter screen (AID 743064); further: nearly all actives have a fitted effect of over 50% in size; further: potency means the concentration at half of the fitted maximal effect
# How it was run: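 In rat pituitary GH3.TRE-Luc reporter cells co-exposed to compound and 1 nM T3 for 23.5 h, cytotoxicity was assessed with CellTiter-Fluor in the same wells, read by fluorescence.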
# [13] = molecular target: Glucocorticoid receptor (Homo sapiens) (UniProt P04150); assay: qHTS assay to identify small molecule antagonists of the glucocorticoid receptor (GR) signaling pathway (AID 720692; active means well fitted inhibition curve with a large enough effect in the signal ratio in the repeat runs, not every such curve was filed as active; the % refers to the signal ratio; further: potency means the concentration at half of the fitted maximal effect)
# How it was run: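 Cells plated, rested 4 h at 37 C/5% CO2; compounds in DMSO pin-transferred; dexamethasone added to 5 nM final; 18 h at 37 C; B/G FRET substrate added, 2 h room temperature; fluorescence measured.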
# [14] = qHTS assay to identify small molecule antagonists of the glucocorticoid receptor (GR) signaling pathway - cell viability counter screen (AID 720693); further: nearly all actives have a fitted effect of over 55% in size
# [15] = qHTS assay for identifying genotoxic compounds that show differential cytotoxicity against isogenic chicken DT40 cell lines with known DNA damage response pathways - wild type cell line (AID 743012); further: nearly all actives have a fitted effect of over 60% in size; further: potency means the concentration at half of the fitted maximal effect
# How it was run: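 Cells (DT40 wild type, 300/well) are treated with DMSO-dissolved compounds after a ~0.5 h pre-incubation and kept 40 h at 37 C/5% CO2. Viability is then measured by CellTiter-Glo luminescence following 30 min at room temperature.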
# [16] = qHTS assay for identifying genotoxic compounds that show differential cytotoxicity against isogenic chicken DT40 cell lines with known DNA damage response pathways - Rev3 mutant cell line (AID 743014); further: nearly all actives have a fitted effect of over 55% in size; further: potency means the concentration at half of the fitted maximal effect
# [17] = qHTS assay for identifying genotoxic compounds that show differential cytotoxicity against isogenic chicken DT40 cell lines with known DNA damage response pathways - Rad54/Ku70 mutant cell line (AID 743015); further: nearly all actives have a fitted effect of over 60% in size; further: potency means the concentration at half of the fitted maximal effect
# [18] = molecular target: Androgen receptor (Homo sapiens) (UniProt P10275); assay: qHTS assay to identify small molecule antagonists of the androgen receptor (AR) signaling pathway (AID 743035; active means well fitted inhibition curve with a large enough effect in the signal ratio in the repeat runs, not every such curve was filed as active; the % refers to the signal ratio)
# How it was run: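 Antagonism is scored as loss of R1881-driven beta-lactamase reporter expression in HEK293 cells carrying the reporter under a UAS element, after 16 h co-treatment at 37C and a 2 h room-temperature FRET substrate read.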
# [19] = molecular target: Androgen receptor (Homo sapiens) (UniProt P10275); assay: qHTS assay to identify small molecule antagonists of the androgen receptor (AR) signaling pathway using the MDA cell line (AID 743042; further: nearly all actives have a fitted effect of over 55% in size)
# How it was run: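 Antagonist mode: compounds plus R1881 agonist added to MDA-kb2 AR-luc cells, incubated 16 h at 37C. Luciferase reporter luminescence quantified, with multiplexed CellTiter-Fluor readout for cell viability.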
# [20] = molecular target: Androgen receptor (Homo sapiens) (UniProt P10275); assay: qHTS assay to identify small molecule agonists of the androgen receptor (AR) signaling pathway using the MDA cell line (AID 743040; further: nearly all actives have a fitted effect of over 20% in size)
# How it was run: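 After a 5 h incubation at 37C and 0% CO2, MDA-kb2 reporter cells were dosed with compounds in DMSO and kept 16 h under the same conditions. Luciferase activity was then read as luminescence with ONE-Glo.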
# Sequence of Androgen receptor (Homo sapiens) (P10275 whole entry, looked up): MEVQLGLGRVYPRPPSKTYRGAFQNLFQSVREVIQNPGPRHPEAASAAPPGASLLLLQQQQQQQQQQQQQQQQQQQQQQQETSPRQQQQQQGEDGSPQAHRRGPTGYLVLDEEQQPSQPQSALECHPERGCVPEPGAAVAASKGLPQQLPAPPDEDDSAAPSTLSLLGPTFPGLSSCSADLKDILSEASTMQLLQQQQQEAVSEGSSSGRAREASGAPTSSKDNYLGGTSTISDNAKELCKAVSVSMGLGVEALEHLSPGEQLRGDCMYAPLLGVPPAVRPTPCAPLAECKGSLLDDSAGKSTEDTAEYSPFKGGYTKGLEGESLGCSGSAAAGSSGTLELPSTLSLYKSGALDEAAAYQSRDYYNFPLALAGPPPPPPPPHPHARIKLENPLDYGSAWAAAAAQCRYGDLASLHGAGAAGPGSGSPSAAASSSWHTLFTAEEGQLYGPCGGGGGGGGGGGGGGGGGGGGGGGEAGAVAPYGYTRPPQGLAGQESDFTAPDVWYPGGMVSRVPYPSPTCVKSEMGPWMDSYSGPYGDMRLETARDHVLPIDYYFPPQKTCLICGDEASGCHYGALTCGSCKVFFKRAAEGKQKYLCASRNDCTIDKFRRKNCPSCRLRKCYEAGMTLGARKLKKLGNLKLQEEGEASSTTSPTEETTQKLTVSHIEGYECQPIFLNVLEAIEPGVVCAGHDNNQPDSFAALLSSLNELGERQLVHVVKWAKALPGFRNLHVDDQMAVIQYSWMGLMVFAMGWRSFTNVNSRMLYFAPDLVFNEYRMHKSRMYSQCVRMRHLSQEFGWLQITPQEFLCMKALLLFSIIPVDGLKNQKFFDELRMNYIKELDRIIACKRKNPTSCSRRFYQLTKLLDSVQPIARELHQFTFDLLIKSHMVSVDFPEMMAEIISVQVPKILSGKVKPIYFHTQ
# Sequence of Glucocorticoid receptor (Homo sapiens) (P04150 whole entry, looked up): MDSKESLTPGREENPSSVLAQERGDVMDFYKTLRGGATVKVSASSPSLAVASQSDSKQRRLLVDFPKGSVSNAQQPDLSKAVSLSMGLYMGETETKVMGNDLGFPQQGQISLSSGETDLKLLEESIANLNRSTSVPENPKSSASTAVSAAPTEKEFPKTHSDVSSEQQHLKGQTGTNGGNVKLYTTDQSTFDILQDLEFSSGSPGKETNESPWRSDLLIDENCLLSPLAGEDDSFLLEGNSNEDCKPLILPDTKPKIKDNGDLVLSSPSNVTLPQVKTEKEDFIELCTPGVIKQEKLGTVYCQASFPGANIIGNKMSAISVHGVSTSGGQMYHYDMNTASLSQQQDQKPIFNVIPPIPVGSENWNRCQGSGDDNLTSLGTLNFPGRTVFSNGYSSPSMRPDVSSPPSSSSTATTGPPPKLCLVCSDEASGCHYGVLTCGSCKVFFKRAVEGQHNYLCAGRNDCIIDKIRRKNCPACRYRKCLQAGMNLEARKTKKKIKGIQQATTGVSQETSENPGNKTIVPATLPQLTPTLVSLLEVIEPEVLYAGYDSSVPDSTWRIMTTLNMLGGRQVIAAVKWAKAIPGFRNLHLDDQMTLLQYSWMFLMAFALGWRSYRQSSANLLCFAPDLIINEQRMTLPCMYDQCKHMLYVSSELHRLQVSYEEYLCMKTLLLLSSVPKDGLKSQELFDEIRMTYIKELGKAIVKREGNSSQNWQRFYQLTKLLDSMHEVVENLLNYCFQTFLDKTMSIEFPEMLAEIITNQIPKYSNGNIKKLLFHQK
compound,measurement,setting,value
CC(C)(C)C1=CC(=O)C=C(C(C)(C)C)C1=O,Potency,[1],inactive
same,Potency,[2],inactive
same,Potency,[3],inactive
same,Potency,[4],inactive
same,Potency,[5],inactive
same,Potency,[6],inactive
same,Potency,[7],inactive
same,Potency,[8],inactive
same,Potency,[9],inactive
same,Potency,[10],inactive
same,Potency,[11],inactive
same,Potency,[12],inactive
Cc1cn[nH]c1,Potency,[1],inactive
same,Potency,[2],inactive
same,Potency,[3],inactive
same,Potency,[4],inactive
same,Potency,[5],inactive
same,Potency,[6],inactive
same,Potency,[7],inactive
same,Potency,[8],inactive
same,Potency,[9],inactive
same,Potency,[13],inactive
same,Potency,[14],inactive
same,Potency,[15],inactive
same,Potency,[16],inactive
same,Potency,[17],inactive
same,Potency,[10],inactive
same,Potency,[18],inactive
same,Potency,[11],inactive
same,Potency,[19],inactive
same,Potency,[12],inactive
CC(=O)Oc1ccc(C2(c3ccc(OC(C)=O)cc3)C(=O)Nc3ccccc32)cc1,Potency,[1],inactive
same,Potency,[2],inactive
same,Potency,[3],inactive
same,Potency,[4],inactive
same,Potency,[5],inactive
same,Potency,[6],inactive
same,Potency,[7],inactive
same,Potency,[8],inactive
same,Potency,[9],inactive
same,Potency,[13],16.9 µM (active) and 26.8 µM (active)
same,Potency,[16],inactive
same,Potency,[10],inactive
same,Potency,[12],inactive
CCc1cccc(C)c1,Potency,[1],inactive
same,Potency,[2],inactive
same,Potency,[3],inactive
same,Potency,[4],inactive
same,Potency,[5],inactive
same,Potency,[6],inactive
same,Potency,[7],inactive
same,Potency,[8],inactive
same,Potency,[13],inactive
same,Potency,[14],inactive
same,Potency,[15],inactive
same,Potency,[16],inactive
same,Potency,[17],inactive
same,Potency,[10],inactive
same,Potency,[11],inactive
same,Potency,[12],inactive
CCCCN(CCCC)CCC(O)c1cc2c(Cl)cc(Cl)cc2c2cc(C(F)(F)F)ccc12 (stereo unspecified),"fluorescence, % of fluorescein",[1],-0.0754% [at 18.6 µM]
same,"fluorescence, % of fluorescent control",[2],-0.0401% [at 18.6 µM]
same,activity change,[3],"-0.0209% [at 18.6 µM, active compounds read high]"
same,"fluorescence, % of fluorescent control",[4],0.212% [at 18.6 µM]
same,"fluorescence, % of Rose Bengal",[5],0.0098% [at 18.6 µM]
same,"fluorescence, % of fluorescent control",[6],-0.0142% [at 18.6 µM]
same,"fluorescence, % of fluorescein control",[7],-0.0465% [at 18.6 µM]
same,"fluorescence, % of fluorescent control",[8],0.0481% [at 18.6 µM]
same,Potency,[9],inactive
same,Potency,[14],inactive
same,Potency,[17],10.1 µM (active)
same,Potency,[10],inactive
same,Potency,[11],inactive
O=C(NO)c1ccccc1,Potency,[1],inactive
same,Potency,[2],inactive
same,Potency,[3],inactive
same,Potency,[4],inactive
same,Potency,[5],inactive
same,Potency,[6],inactive
same,Potency,[7],inactive
same,Potency,[8],inactive
same,Potency,[9],inactive
same,Potency,[16],44.9 µM (active)
same,Potency,[17],50.4 µM (active)
same,Potency,[11],inactive
same,Potency,[19],inactive
same,Potency,[12],26 µM (active)
CC(C)N=C(N)/N=C(\N)Nc1ccc(Cl)cc1,"fluorescence, % of fluorescein",[1],-0.0268% [at 18.6 µM]
same,"fluorescence, % of fluorescent control",[2],-0.0312% [at 18.6 µM]
same,activity change,[3],"-0.0305% [at 18.6 µM, active compounds read high]"
same,"fluorescence, % of fluorescent control",[4],-0.0425% [at 18.6 µM]
same,"fluorescence, % of Rose Bengal",[5],0.0381% [at 18.6 µM]
same,"fluorescence, % of fluorescent control",[6],-0.111% [at 18.6 µM]
same,"fluorescence, % of fluorescein control",[7],0.0037% [at 18.6 µM]
same,"fluorescence, % of fluorescent control",[8],0.176% [at 18.6 µM]
same,Potency,[9],inactive
same,Potency,[13],inactive
same,Potency,[15],3.59 µM (active)
same,Potency,[16],12.7 µM (active)
same,Potency,[17],10.1 µM (active)
same,Potency,[11],inactive
same,Potency,[12],inactive
O=Nc1ccc(NO)cc1,Potency,[1],inactive
same,Potency,[2],inactive
same,Potency,[3],inactive
same,Potency,[4],inactive
same,Potency,[5],inactive
same,Potency,[6],inactive
same,Potency,[7],inactive
same,Potency,[8],inactive
same,Potency,[9],inactive
same,Potency,[14],inactive
same,Potency,[16],inactive
same,Potency,[17],inactive
same,Potency,[10],inactive
same,Potency,[11],inactive
same,Potency,[12],inactive
CSc1c(Cl)c(Cl)c(Cl)c(Cl)c1Cl,Potency,[1],inactive
same,Potency,[2],inactive
same,Potency,[3],inactive
same,Potency,[4],inactive
same,Potency,[5],inactive
same,Potency,[6],inactive
same,Potency,[7],inactive
same,Potency,[8],inactive
same,Potency,[9],inactive
same,Potency,[13],inactive
same,Potency,[14],inactive
same,Potency,[17],inactive
same,Potency,[10],inactive
same,Potency,[11],inactive
CCC(=O)OCCc1ccccc1,Potency,[1],inactive
same,Potency,[2],inactive
same,Potency,[3],inactive
same,Potency,[4],inactive
same,Potency,[5],inactive
same,Potency,[6],inactive
same,Potency,[7],inactive
same,Potency,[8],inactive
same,Potency,[9],inactive
same,Potency,[13],inactive
same,Potency,[14],inactive
same,Potency,[15],18.5 µM (active)
same,Potency,[16],23.3 µM (active)
same,Potency,[17],41.4 µM (active)
same,Potency,[11],inactive
same,Potency,[12],inactive
CCN(CC)c1ccc(N)cc1,Potency,[1],inactive
same,Potency,[2],inactive
same,Potency,[3],inactive
same,Potency,[4],inactive
same,Potency,[5],inactive
same,Potency,[6],inactive
same,Potency,[7],inactive
same,Potency,[8],inactive
same,Potency,[9],inactive
same,Potency,[15],5.6 µM (active)
same,Potency,[16],4.45 µM (active)
same,Potency,[17],4.45 µM (active)
same,Potency,[10],15.9 µM (active)
same,Potency,[11],22.3 µM (active)
CN(C)CCOC(c1ccccc1)c1ccccc1 (tested in a mixture with another compound),Potency,[1],inactive
same,Potency,[2],inactive
same,Potency,[3],inactive
same,Potency,[4],inactive
same,Potency,[5],inactive
same,Potency,[6],inactive
same,Potency,[7],inactive
same,Potency,[8],inactive
same,Potency,[9],inactive
same,Potency,[14],inactive
same,Potency,[20],inactive
same,Potency,[11],inactive
S=P(N1CC1)(N1CC1)N1CC1,Potency,[1],inactive
same,Potency,[2],inactive
same,Potency,[3],inactive
same,Potency,[4],inactive
same,Potency,[5],inactive
same,Potency,[6],inactive
same,Potency,[7],inactive
same,Potency,[8],inactive
same,Potency,[9],inactive
same,Potency,[13],inactive
same,Potency,[15],21.1 µM (active)
same,Potency,[16],944 nM (active) and 319 nM (active)
same,Potency,[17],26.6 µM (active) and 11.4 µM (active)
same,Potency,[10],inactive
same,Potency,[11],inactive
same,Potency,[12],inactive
CC1CCCNC1 (stereo unspecified),Potency,[1],inactive
same,Potency,[2],inactive
same,Potency,[3],inactive
same,Potency,[4],inactive
same,Potency,[5],inactive
same,Potency,[6],inactive
same,Potency,[7],inactive
same,Potency,[8],inactive
same,Potency,[9],inactive
same,Potency,[13],inactive
same,Potency,[14],inactive
same,Potency,[11],inactive
same,Potency,[12],inactive
Cc1occc1SSc1ccoc1C,Potency,[1],inactive
same,Potency,[2],inactive
same,Potency,[3],inactive
same,Potency,[4],inactive
same,Potency,[5],inactive
same,Potency,[6],inactive
same,Potency,[7],inactive
same,Potency,[8],inactive
same,Potency,[9],inactive
same,Potency,[14],inactive
same,Potency,[16],19.3 µM (active)
same,Potency,[17],15.4 µM (active)
same,Potency,[10],inactive
same,Potency,[11],inactive

# Reference: PubChem BioAssay (Tox21)
